Test results published in PubChem BioAssay (NCATS).
Values joined by “and” are separate entries in the source; they are usually repeats but may differ in a detail not shown here. Equal entries are not always repeated. Inconclusive results are not listed. Active and inactive are the calls of the source. Unless noted, calls follow the shape of the dose curve; as a rule, active = well fitted curve in the direction sought with a large enough effect; inconclusive = small, poorly fitted or top-dose-only effect, or another doubt; inactive = no such curve, though single readings can be large; an effect the other way counts as inactive or inconclusive.

Experiments:
[1] = molecular target: Calcium and integrin-binding protein 1 (Homo sapiens) (UniProt Q99828); experiment: Primary qHTS for Identification of Calcium Integrin Binding Protein 1 (CIB1) Competitor (AID 1508620); settings: CIB1-GST / FITC-alphaIIb peptide fluorescence polarization; series mostly up to 114 µM;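 also: GST tagged CIB1 binding a fluorescein labelled alphaIIb integrin peptide tracer; top concentration of the series differs between compounds; % is scaled to controls: 0 for no effect and ±100 for the full control effect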
How it was run: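 Fluorescence polarization competition: CIB1-GST (1 uM final) preincubated with compound 15 min at room temperature, then FITC-labeled alphaIIb peptide (100 nM final) added for another 15 min. Polarization read at Ex 480/Em 540.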

[2] = molecular target: Cytochrome P450 2C9 (Homo sapiens) (UniProt P11712); experiment: Cytochrome P450 family 2 subfamily C member 9 (CYP2C9) small molecule antagonists: luciferase biochemical (cell-free) qHTS assay (AID 1645842; active = well fitted curve in the direction sought with a large enough effect in the repeat runs; an effect the other way counts as inactive or inconclusive; also: nearly all actives have a fitted effect of over 55% in size; also: potency is read from the fitted curve at half-maximal effect; as to activity change, negative = inhibition: % is scaled to controls: 0 for no effect and ±100 for the full control effect); settings: P450-Glo CYP2C9 enzyme assay, luciferin luminescence; series mostly up to 57.4 µM
How it was run: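 Luminescence, after 20 min with luciferin detection reagent, reflected CYP2C9 turnover during a 1 h NADPH-driven reaction at 37C. Enzyme-substrate mix contained 0.4% bovine serum albumin and was preincubated with compound 10 min at room temperature.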

[3] = Primary qHTS for inhibitors of nuclear receptor binding SET domain protein 2 (NSD2) in an isogenic RCH-ACV NSD2 p.E1099K mutant (9B) (AID 1645876); settings: RCH-ACV NSD2 E1099K (9B) viability, CellTiter-Glo, 72 h; series mostly up to 44.9 µM; also: nearly all actives have a fitted effect of over 70% in size; also: potency is read from the fitted curve at half-maximal effect
[4] = Primary qHTS for inhibitors of nuclear receptor binding SET domain protein 2 (NSD2) in an RCH-ACV wild type WT cells (2C) (AID 1645877); settings: RCH-ACV (leukaemia line) NSD2 WT (2C) viability, CellTiter-Glo, 72 h; series mostly up to 44.9 µM; also: nearly all actives have a fitted effect of over 70% in size; also: potency is read from the fitted curve at half-maximal effect
[5] = molecular target: Cytochrome P450 2D6 (Homo sapiens) (UniProt P10635); experiment: Cytochrome P450 family 2 subfamily D member 6 (CYP2D6) small molecule antagonists: luciferase biochemical (cell-free) qHTS assay (AID 1645840; active = well fitted curve in the direction sought with a large enough effect in the repeat runs; an effect the other way counts as inactive or inconclusive; also: % is scaled to controls: 0 for no effect and ±100 for the full control effect; nearly all actives have a fitted effect of over 55% in size); settings: P450-Glo CYP2D6 enzyme, luciferin luminescence, 1 h; series mostly up to 57.4 µM
How it was run: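 P450-Glo luminescent screen: recombinant CYP2D6 enzyme–proluciferin substrate mix preincubated with compound 10 min at room temperature, then NADPH regeneration added for 1 h at room temperature. Detection reagent added for 20 min; luciferin light read as relative luminescence units.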

[6] = molecular target: Catechol O-methyltransferase (Homo sapiens) (UniProt P21964); experiment: Confirmatory Screen for Target Class Profiling of Small Molecule Inhibitors of Methyltransferases (AID 1745852; calls by dose curve; also: potency is read from the fitted curve at half-maximal effect; as to activity change, negative = inhibition: % is scaled to controls: 0 for no effect and ±100 for the full control effect); settings: MTase-Glo luminescence, SAH detection, recombinant enzyme; measured here: COMT max response; stronger effect = lower value
[7] = molecular target: Guanidinoacetate N-methyltransferase (Homo sapiens) (UniProt Q14353); experiment: as above; settings: MTase-Glo luminescence, SAH detection, recombinant enzyme; activity change, negative = inhibition: at 57.3 µM (top of the series) unless noted; series mostly up to 57.3 µM
[8] = molecular target: Nicotinamide N-methyltransferase (Homo sapiens) (UniProt P40261); experiment: as above; settings: MTase-Glo luminescence, SAH detection, recombinant enzyme; measured here: NNMT max response; stronger effect = lower value
[9] = molecular target: Phenylethanolamine N-methyltransferase (Homo sapiens) (UniProt P11086); experiment: as above; settings: MTase-Glo luminescence, SAH detection, recombinant enzyme; measured here: PNMT max response; stronger effect = lower value
[10] = molecular target: N-terminal Xaa-Pro-Lys N-methyltransferase 1 (Homo sapiens) (UniProt Q9BV86); experiment: Confirmatory qHTS for Inhibitors of N-terminal methyltransferase 1 (NTMT1): MTaseGlo Assay (AID 1645874); settings: NTMT1 enzyme, MTase-Glo SAH luminescence; series mostly up to 100 µM; also: nearly all actives have a fitted effect of over 65% in size; also: potency is read from the fitted curve at half-maximal effect;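 as to activity change, negative = inhibition: luminescence from SAH made as NTMT1 methylates SPKRIA peptide using SAM; 0% = DMSO control and -100% = no-enzyme control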
How it was run: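 qHTS format: NTMT1 125 nM, SAM 100 uM, peptide SPKRIA 1 uM final; 15 min compound preincubation, 30 min reaction at room temperature. MTase-Glo luminescence.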

Papain (Carica papaya) = Papain (Carica papaya) (UniProt P00784); experiment: Primary qHTS assay for inhibitors of the protease papain (AID 1645873); settings: papain Z-FR-AMC cleavage, AMC fluorescence; series mostly up to 49.8 µM;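 also: papain turnover of Z-FR-AMC read as the AMC fluorescence gain over 10 min; % is scaled to controls: 0 for no effect and ±100 for the full control effect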
Papain (Carica papaya), sequence (P00784 whole entry, looked up): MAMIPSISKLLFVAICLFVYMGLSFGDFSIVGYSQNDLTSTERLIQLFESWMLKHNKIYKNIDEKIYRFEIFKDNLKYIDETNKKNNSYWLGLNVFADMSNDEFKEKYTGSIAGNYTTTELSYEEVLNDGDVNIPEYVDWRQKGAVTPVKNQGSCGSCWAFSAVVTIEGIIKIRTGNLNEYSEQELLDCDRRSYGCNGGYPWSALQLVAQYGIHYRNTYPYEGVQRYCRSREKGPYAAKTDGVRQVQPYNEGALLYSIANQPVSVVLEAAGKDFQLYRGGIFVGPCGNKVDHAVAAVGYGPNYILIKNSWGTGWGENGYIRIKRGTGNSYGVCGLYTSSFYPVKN

Catechol O-methyltransferase (Homo sapiens), sequence (P21964 whole entry, looked up): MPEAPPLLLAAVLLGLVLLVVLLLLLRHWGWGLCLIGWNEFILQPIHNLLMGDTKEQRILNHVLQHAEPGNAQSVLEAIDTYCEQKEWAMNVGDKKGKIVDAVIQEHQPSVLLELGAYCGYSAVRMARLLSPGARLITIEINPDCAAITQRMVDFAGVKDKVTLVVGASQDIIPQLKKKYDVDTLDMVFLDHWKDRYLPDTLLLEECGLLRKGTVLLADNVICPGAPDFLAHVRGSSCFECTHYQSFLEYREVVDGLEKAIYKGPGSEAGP
Calcium and integrin-binding protein 1 (Homo sapiens), sequence (Q99828 whole entry, looked up): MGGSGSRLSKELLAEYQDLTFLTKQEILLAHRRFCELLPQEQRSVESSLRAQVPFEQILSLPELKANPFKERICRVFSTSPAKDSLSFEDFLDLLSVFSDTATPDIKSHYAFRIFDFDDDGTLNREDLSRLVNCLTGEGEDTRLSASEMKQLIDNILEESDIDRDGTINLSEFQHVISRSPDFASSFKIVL
Nicotinamide N-methyltransferase (Homo sapiens), sequence (P40261 whole entry, looked up): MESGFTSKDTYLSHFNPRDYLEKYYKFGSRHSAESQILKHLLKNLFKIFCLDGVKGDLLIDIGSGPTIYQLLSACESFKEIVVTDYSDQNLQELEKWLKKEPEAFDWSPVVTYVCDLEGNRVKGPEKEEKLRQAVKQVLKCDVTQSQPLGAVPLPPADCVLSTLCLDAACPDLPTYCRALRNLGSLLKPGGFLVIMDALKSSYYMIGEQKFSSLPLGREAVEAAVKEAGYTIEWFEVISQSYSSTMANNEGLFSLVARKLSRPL
Phenylethanolamine N-methyltransferase (Homo sapiens), sequence (P11086 whole entry, looked up): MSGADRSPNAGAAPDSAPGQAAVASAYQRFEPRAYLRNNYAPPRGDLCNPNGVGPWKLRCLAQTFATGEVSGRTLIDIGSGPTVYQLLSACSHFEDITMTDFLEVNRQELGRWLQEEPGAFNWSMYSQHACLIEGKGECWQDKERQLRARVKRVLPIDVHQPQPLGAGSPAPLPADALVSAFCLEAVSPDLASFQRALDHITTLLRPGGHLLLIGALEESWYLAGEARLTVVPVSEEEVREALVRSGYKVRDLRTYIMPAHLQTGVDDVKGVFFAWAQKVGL
N-terminal Xaa-Pro-Lys N-methyltransferase 1 (Homo sapiens), sequence (Q9BV86 whole entry, looked up): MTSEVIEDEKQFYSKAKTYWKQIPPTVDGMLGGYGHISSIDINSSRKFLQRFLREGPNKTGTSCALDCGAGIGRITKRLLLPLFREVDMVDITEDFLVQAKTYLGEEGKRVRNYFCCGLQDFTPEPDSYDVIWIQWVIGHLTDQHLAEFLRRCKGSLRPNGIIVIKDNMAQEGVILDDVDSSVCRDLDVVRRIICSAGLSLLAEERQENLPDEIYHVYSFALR
Cytochrome P450 2C9 (Homo sapiens), sequence (P11712 whole entry, looked up): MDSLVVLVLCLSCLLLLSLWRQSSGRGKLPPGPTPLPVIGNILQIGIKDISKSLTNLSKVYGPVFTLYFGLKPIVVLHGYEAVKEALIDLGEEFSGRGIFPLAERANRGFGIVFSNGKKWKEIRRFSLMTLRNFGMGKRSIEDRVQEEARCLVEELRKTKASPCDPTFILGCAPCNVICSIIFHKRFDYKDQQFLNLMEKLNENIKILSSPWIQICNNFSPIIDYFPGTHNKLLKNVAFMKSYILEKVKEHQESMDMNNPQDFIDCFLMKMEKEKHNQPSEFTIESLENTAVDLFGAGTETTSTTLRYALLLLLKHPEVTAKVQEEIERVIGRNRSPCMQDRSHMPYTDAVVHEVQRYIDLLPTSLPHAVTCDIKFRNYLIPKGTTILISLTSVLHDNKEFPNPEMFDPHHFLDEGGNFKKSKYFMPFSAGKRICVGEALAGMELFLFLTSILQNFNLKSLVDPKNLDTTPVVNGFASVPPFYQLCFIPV
Cytochrome P450 2D6 (Homo sapiens), sequence (P10635 whole entry, looked up): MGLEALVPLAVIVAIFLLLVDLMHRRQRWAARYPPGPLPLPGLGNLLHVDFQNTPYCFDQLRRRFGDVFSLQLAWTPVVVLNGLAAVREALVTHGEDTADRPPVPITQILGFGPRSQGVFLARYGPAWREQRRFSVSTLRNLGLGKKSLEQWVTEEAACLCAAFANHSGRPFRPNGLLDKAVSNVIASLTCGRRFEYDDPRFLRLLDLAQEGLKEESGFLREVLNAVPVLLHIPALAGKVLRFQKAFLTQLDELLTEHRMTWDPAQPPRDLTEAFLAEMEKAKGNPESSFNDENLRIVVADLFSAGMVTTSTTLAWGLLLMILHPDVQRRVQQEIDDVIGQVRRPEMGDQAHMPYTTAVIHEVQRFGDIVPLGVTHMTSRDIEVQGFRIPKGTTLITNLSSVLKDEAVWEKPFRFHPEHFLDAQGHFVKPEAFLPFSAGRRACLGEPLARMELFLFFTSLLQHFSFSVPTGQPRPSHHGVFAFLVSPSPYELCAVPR

COCCN1CCN(Cc2ccc(-c3n[nH]c4c3C(=O)c3c(NC(=O)NN5CCOCC5)cccc3-4)cc2)CC1
Potency [1]: inactive
Potency [2]: 2.13 µM (active)
Potency [3]: 45.9 nM (active) and 59 nM (active)
Potency [4]: 36.5 nM (active) and 52.5 nM (active)

Cc1cc(NC(=O)Nc2ccc(F)c(F)c2)n(-c2ccccc2)n1
Potency [1]: inactive
Potency [2]: 12 µM (active)
Potency [3]: inactive
Potency [4]: inactive

O=C(NCc1ccc(S(=O)(=O)c2cc(F)cc(F)c2)cc1)c1ccc2nccn2c1
Potency [1]: inactive
Potency [2]: inactive
Potency [3]: inactive
Potency [4]: inactive

CCCC1(c2ccccc2)NC(=O)N(CC(=O)N(C)Cc2c(F)cccc2Cl)C1=O (stereo not drawn)
Potency [1]: inactive
Potency [2]: 12 µM (active)
Potency [3]: inactive

CNS(=O)(=O)CC1CCC(N(C)c2ncnc3[nH]ccc23)CC1 (stereo not drawn)
Potency [1]: inactive
Potency [5]: inactive
activity [6]: -6.68%
activity change, negative = inhibition [7]: -4.35%
activity [8]: -58.2%
activity [9]: -84.3%

CC(Oc1cc(-n2cnc3ccc(CN4CCN(C)CC4)cc32)sc1C(N)=O)c1ccccc1C(F)(F)F (stereo not drawn)
Potency [1]: inactive
Potency [10]: 21.4 µM (active)
Potency [3]: 578 nM (active)
Potency [4]: 649 nM (active)
activity [6]: -36.6%
Potency [7]: 30.4 µM (active)
activity [8]: -27.1%
activity [9]: -38.1%

CC(C)c1nnc(-c2ccc(-c3ccccc3)nc2)n1-c1cccc2nonc12
Potency [1]: inactive
Potency [2]: 13.5 µM (active)
Potency [3]: inactive
Potency [4]: inactive

C/C=C1\[C@H](O[C@@H]2O[C@H](CO)[C@@H](O)[C@H](O)[C@H]2O)OC=C(C(=O)OC)[C@H]1CC(=O)OC[C@H]1O[C@@H](OCCc2ccc(O)cc2)[C@H](O)[C@@H](O)[C@@H]1O
Potency [1]: inactive
Potency [3]: inactive

COc1ccc(-c2cnc3ccc(NCc4ccc(S(N)(=O)=O)cc4)nn23)cc1OC
Potency [1]: inactive
Potency [2]: 6.74 µM (active)
Potency [3]: 9160 nM (active)
Potency [4]: 7280 nM (active)
activity [6]: -34.5%
Potency [7]: 38.3 µM (active)
activity [8]: -24.2%
activity [9]: -27.8%

NC(=O)c1cccc(-c2cc(OC(=O)NC3CCCCC3)ccc2O)c1
Potency [1]: inactive
Potency [10]: inactive

CC(=O)NCC(=O)N1C2CCC1c1cc(Nc3ncc(C(F)(F)F)c(NC4CCC4)n3)ccc12 (stereo not drawn)
Potency [1]: inactive
Potency [2]: 9.52 µM (active)
Potency [3]: 72.8 nM (active)
Potency [4]: 20.5 nM (active)

CCCCNc1ncc2c(-c3ccc(CN4CCN(C)CC4)cc3)cn(C3CCC(O)CC3)c2n1 (stereo not drawn)
Potency [1]: inactive
Potency [2]: 15.1 µM (active)
Potency [3]: 1.64 µM (active) and 2.95 µM (active)
Potency [4]: 205 nM (active) and 332 nM (active) and 662 nM (active)

C[C@@H]([C@@H](O)c1ccc(O)cc1)N1CCC(O)(c2ccccc2)CC1
Potency [1]: inactive
Potency [2]: inactive
Potency [3]: inactive
Potency [4]: inactive

O=C(CSc1nc2c(c(=O)n1-c1ccccc1)SCC2)Nc1ccc(-c2ccccc2)cn1
Potency [1]: inactive
Potency [2]: 0.379 µM (active)
Potency [3]: 36.5 nM (active)
Potency [4]: 32.5 nM (active)

Cc1cn(C2C=CC(CO)O2)c(=O)[nH]c1=O (stereo not drawn)
Potency [1]: inactive
Potency [3]: inactive

O=C(C(c1ccccc1)c1ccccc1)N1CCN(CC(O)COc2cccc3ncccc23)CC1 (stereo not drawn)
Potency [1]: inactive
Potency [2]: 12 µM (active)
Potency [4]: 14.5 µM (active) and 20.9 µM (active)

c1cn2cc(-c3ccc4cn[nH]c4c3)nc(Nc3ccc(N4CCOCC4)cc3)c2n1
Potency [1]: inactive
Potency [2]: 0.601 µM (active)
Potency [3]: 325 nM (active)
Potency [4]: 409 nM (active)
activity [6]: -53.7%
Potency [7]: 21.5 µM (active)
activity [8]: -49.6%
activity [9]: -53.5%

Nc1ncnc2c1nc(N)n2[C@@H]1O[C@H](CO)[C@@H](O)[C@H]1O
Potency [1]: inactive
Potency [10]: inactive
Potency [3]: 1450 nM (active)
Potency [4]: 649 nM (active)

Cc1cc(Nc2ccc(NC(=O)c3ccc(Nc4ccnc5ccccc45)cc3)cc2)nc(N)n1
Potency [1]: inactive
Potency [2]: inactive
Potency [3]: 1830 nM (active)
Potency [4]: 817 nM (active)
activity [6]: -15.9%
Potency [7]: 30.4 µM (active)
activity [8]: -17.6%
activity [9]: -11.7%

CC1(C)CC(=O)C2=C(C1)NC(=S)NC2c1cccc(O)c1 (stereo not drawn)
Potency [1]: inactive
Potency [2]: 2.13 µM (active)
Potency [3]: 728 nM (active)
Potency [4]: 817 nM (active)

CC[C@]1(O)CC2CN(CCc3c([nH]c4ccccc34)[C@@](C(=O)OC)(c3cc4c(cc3OC)N(C)[C@H]3[C@@](O)(C(=O)OC)[C@H](OC(C)=O)[C@]5(CC)C=CCN6CC[C@]43[C@@H]65)C2)C1 (stereo partly drawn)
Potency [1]: inactive
outcome (Papain (Carica papaya)): inactive
Potency [3]: 57.8 nM (active) and 417 nM (active)
Potency [4]: 45.9 nM (active) and 372 nM (active)

CC(C)(C)Nc1nc(Nc2ccc(C(N)=O)cc2)cc(N)c1C#N
Potency [1]: inactive
Potency [2]: 3.38 µM (active)
Potency [3]: 3650 nM (active)
Potency [4]: 1450 nM (active)
